From PubChem BioAssay
BAZ2B inh – blocks human BAZ2B; Q9UIF8; AlphaScreen BAZ2B-H3K14Ac peptide displacement; Potency, µM (titrated, usually from 114 µM), inactives show at the highest dose activity change, negative = inhibition, usual class: inhibitors; 360,000 compounds, 4.4% hits; AID 504333; note: potency is the fitted concentration of half-maximal effect; % is set by controls: 0 for no effect and ±100 for the full control effect; nearly all actives have a fitted effect of over 60% in size
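Complex of BAZ2B and biotin-H3K14Ac (50 nM apiece) forms over 30 min at RT, then faces library compounds up to 110 uM for another 30 min; AlphaScreen beads added, 20 min dark incubation, luminescence read.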
G9a block – inhibitors of human histone lysine methyltransferase G9a | 350,000 compounds, 8.8% hits | G9a H3K9 monomethylation, AlphaScreen, 2 h | Potency, µM (top dose mostly 102 µM), for the others: at the highest dose activity, negative = inhibition, usual class: inhibitors; note: potency is the fitted concentration of half-maximal effect; % is set by controls: 0 for no effect and ±100 for the full control effect; nearly all actives have a fitted effect of over 75% in size
Target sequence (Q96KQ7 913-1193 limits assumed): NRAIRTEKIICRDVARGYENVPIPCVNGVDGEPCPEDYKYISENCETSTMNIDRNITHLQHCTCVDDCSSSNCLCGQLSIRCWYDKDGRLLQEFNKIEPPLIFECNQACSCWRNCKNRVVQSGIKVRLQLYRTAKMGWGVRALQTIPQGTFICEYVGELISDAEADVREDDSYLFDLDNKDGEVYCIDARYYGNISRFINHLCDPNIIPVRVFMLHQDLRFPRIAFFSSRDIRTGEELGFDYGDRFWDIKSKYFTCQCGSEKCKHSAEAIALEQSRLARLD
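Methyltransferase reactions run at room temperature for 2 h (20 nM enzyme, 500 nM biotin-H3K9 peptide, 20 uM SAM) after a 15 min compound preincubation; product detected by AlphaScreen beads and anti-H3K9me1 antibody.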
L3MBTL1 inh – L3MBTL1 (human) inhibition | 230,000 compounds, 0.66% hits | AlphaScreen L3MBTL1–H3K9me1 peptide binding | AID 485360 | Potency, µM (top dose mostly 57.1 µM), for the others: at the highest dose activity, negative = inhibition, actives largely listed as inhibitors; note: potency is the fitted concentration of half-maximal effect; % is set by controls: 0 for no effect and ±100 for the full control effect; nearly all actives have a fitted effect of over 60% in size
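First, the protein-peptide complex forms for 30 min at room temperature (L3MBTL1 50 nM, biotinylated H3K9me1 peptide 75 nM). Next, compounds are pin-transferred and incubated 30 min. Finally, AlphaScreen beads are added and read after 30 min.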
PI5P4Ka inh – blocks human PI5P4K alpha kinase activity; P48426; 330,000 compounds, 1.2% hits; PI5P4Kalpha enzyme, ADP-Glo luminescence, 60 min; active compounds read low; max response, %; AID 652105; active = max response of -50% or lower; inconclusive = between -30% and -50%; inactive = -30% or higher; note: value at the top dose of about 77 µM; % is set by controls: 0 for no effect and ±100 for the full control effect
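Single end-point luminescence (ADP-Glo) quantified ADP from PI5P4Kalpha turnover; ATP 5 microM final, 1 h at RT, 0.1% CHAPS and 0.28 mM EGTA in HEPES pH 7.4.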
HP1b binding inh – HP1-beta chromodomain-methylated histone interaction inhibition; P83916; AlphaScreen HP1-beta / biotin-H3K9me3 peptide binding; Potency, µM (series often up to 114 µM), without a hit: at the top dose activity change, negative = inhibition, hits mostly inhibitors; 390,000 compounds, 0.56% hits; AID 540317; note: potency is the fitted concentration of half-maximal effect; nearly all actives have a fitted effect of over 70% in size
Target sequence (P83916 whole entry, looked up): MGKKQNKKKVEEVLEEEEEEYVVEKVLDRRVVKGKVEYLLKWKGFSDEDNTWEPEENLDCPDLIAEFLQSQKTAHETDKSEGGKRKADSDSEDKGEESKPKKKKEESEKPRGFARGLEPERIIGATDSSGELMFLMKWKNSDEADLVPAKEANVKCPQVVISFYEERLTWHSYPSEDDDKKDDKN
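Compound inhibition of the preformed complex between 50 nM HP1-beta and 50 nM biotinylated H3K9me3 peptide was read by AlphaScreen. Buffer was PBS pH 7.4 with 0.01% Tween-20. Incubations ran 30 min at room temperature, with 10 ug/mL donor/acceptor beads.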
JMJD2A Tudor – blocks the human JMJD2A Tudor domain | 390,000 compounds, 4.4% hits | AlphaScreen JMJD2A-Tudor / H3K4me3 peptide binding | Potency, µM (top dose mostly 114 µM), for inactives: at the highest dose activity change, negative = inhibition, actives largely listed as inhibitors | O75164; note: potency is the fitted concentration of half-maximal effect; % is set by controls: 0 for no effect and ±100 for the full control effect; nearly all actives have a fitted effect of over 50% in size
Active calls of the source: *; ? = inconclusive; / = no result given; ! = not confirmed by another sample; [ ] = dose if it differs, or a comment. Rows were chosen to be rich in hits. Some 11% of all compounds tested hit in one or more screens of this group. Unless noted, calls come from the whole dose curve; as a rule, active = well fitted inhibition curve with a large enough effect; inconclusive = small, poorly fitted or top-dose-only effect; inactive = no such curve, though single readings can be large or run the other way.

SMILES	BAZ2B inh	G9a block	L3MBTL1 inh	PI5P4Ka inh	HP1b binding inh	JMJD2A Tudor
O=C(Cc1ccccc1)Oc1coc(CSc2ncccn2)cc1=O	/	-7%	/	-6	18%	14µM*
Cn1ncnc2c(=O)n(C)c(=O)nc1-2	8%	13µM*	-19%	0	62%	-4%
C=C1CC2C(CC[C@]3(C)C(=O)CCC23)[C@]2(C)C=CC(=O)C=C12 (stereo partly specified)	/	21%[59 µM]	/	/	/	/
O=C(COC(=O)Cc1ccccc1)Nc1cccnc1Cl	-13%	8%	-6%	-11	34%	1%
C=C1CC[C@H](O)C/C1=C/C=C1\CCC[C@]2(C)[C@@H]([C@H](C)CCCC(C)C)CC[C@@H]12	/	16µM*!	/	/	/	/
CC(C)(Cl)[N+](=O)[O-]	-6%	-8%[0.501 µM]	2%	-1	50%	-21%
O=C1CCCCC1CN1CCCCC1 (stereo unspecified)	/	-8%[12.7 µM]	/	/	/	/
O=C1C=C(N2CC2)c2ccccc2C1=O	/	/	/	-66*	/	/
C[C@@H](COc1ccccc1)N(CCCl)Cc1ccccc1	/	2%[21.5 µM]	/	/	/	/
O=c1c2ccccc2nc(/C=C/c2ccccc2)n1-c1ccccc1O	?	-7%[0.501 µM]	/	2	-19%	?
N#CC(O[C@@H]1OC(COC2OC(CO)C(O)C(O)[C@@H]2O)C(O)C(O)C1O)c1ccccc1 (stereo partly specified)	/	-38%[2.33 µM]	/	/	/	/
COc1ccc2c(c1)c(=O)c(C(=O)c1ccc(Cl)cc1)cn2CC(=O)Nc1ccc2c(c1)OCCO2	-1%	19%[59 µM]	/	/	52%	-3%
O=C(CSc1nnnn1-c1ccccc1)Nc1ccc(N2CCOCC2)c(Cl)c1	0%	13µM*	/	/	32%	-23%
CCOP(=O)(c1ccccc1)C(O)c1ccc(F)cc1 (stereo unspecified)	6%	0.63µM*	7%	9	28%	5%
O=[N+]([O-])C(Br)(CO)CO	/	1.8µM*	/	/	/	/
Cc1cc(C)n(C(=O)c2ccc([N+](=O)[O-])cc2[N+](=O)[O-])n1	?	-5%[59 µM]	-2%	7	12%	-17%
N#Cc1cccc(NC(=O)CSc2nc3c(cc2C#N)N2CCC3CC2)c1	-2%	-2%[59 µM]	/	/	29%	14%
C=C1C([C@@]2(C)C(OC(C)=O)CC(=O)O[C@@](C)(COC(C)=O)C2CC(=O)OC)C(OC=O)C(OC(=O)C(OC(C)=O)C(C)CC)[C@]2(C)C(c3ccoc3)CC(=O)C12O (stereo partly specified)	/	-28%[2.33 µM]	/	/	/	/
O=P(Oc1ccccc1)(Oc1ccccc1)c1ccccc1	0.89µM*	/	31%	3	80%	34%
N.N.N.N.N.N.N.N.N.N.N.N.N.N.O.O.[Cl-].[Cl-].[Cl-].[Cl-].[Cl-].[Cl-].[Ru].[Ru].[Ru]	/	3.2µM*	/	/	/	/
CCOc1ccc(CCNC(=O)c2cc3c(-c4ccc(OC)c(OC)c4)nn(C)c3s2)cc1OCC	/	?	/	/	9%	?
COc1ccc2nc(NC(=O)CCNS(=O)(=O)c3ccc4c(c3)oc(=O)n4C)sc2c1	?	12%[12.7 µM]	-6%	-3	19%	-7%
O=c1c2ccccc2nc(/C=C/c2cccnc2)n1Cc1ccccc1	10µM*	/	6.3µM*	2	?	22µM*
CCc1ccc(OCC(=O)N2CCN(CCc3ccncc3)CC2)cc1	9%	-1%[59 µM]	/	/	51%	-23%
CC12NC(Cc3ccccc31)c1ccccc12 (stereo unspecified)	/	-27%[59 µM]	/	/	/	/
SMILES	BAZ2B inh	G9a block	L3MBTL1 inh	PI5P4Ka inh	HP1b binding inh	JMJD2A Tudor
Clc1ccccc1Cl	/	21%[59 µM]	/	/	/	/
CC1CN=C(Nc2ccc(N(C)C)cc2)S1 (stereo unspecified)	?	35µM*	-9%	/	-34%	40µM*
CC1O[C@@H](OC2CC(O)[C@@]3(CO)C4C(O)C[C@@]5(C)C(C6=CC(=O)OC6)CC[C@]5(O)C4CC[C@]3(O)C2)C(O)C(O)C1O (stereo partly specified)	/	-27%[2.33 µM]	/	/	/	/
O=c1c2ccccc2cnn1Cc1n[nH]c(=S)n1C1CC2CCC1C2 (stereo unspecified)	-9%	-132%[59 µM]	1%	-8	19%	3.2µM*
CNC(=O)Oc1ccc2c(c1)[C@@]1(C)CCN(C)C1N2C (stereo partly specified)	/	3%[2.33 µM]	/	/	/	/
O=C(Oc1ccc(C(=S)N2CCOCC2)cc1)c1ccc([N+](=O)[O-])cc1[N+](=O)[O-]	-1%	45µM*	2%	-9	13%	?
CCOP(=O)(C#Cc1ccccc1)C(O)c1ccc(Br)cc1 (stereo unspecified)	0%	2%	/	-2	26%	-13%
C=CCc1cc(C)ccc1OCCCC(C(=O)OCC)C(=O)OCC	169%	112%[59 µM]	98%	5	167%	3%
Cn1c(N)c(Sc2ccccc2[N+](=O)[O-])c(=O)n(C)c1=O	-2%	45µM*	/	4	5%	-5%
Cn1c(O)c(C=Nc2ccccc2Sc2ccccc2)c(=O)n(C)c1=O	1%	11%[59 µM]	12%	-7	99%	23%[57.1 µM]
Cc1cccc(C2=NCC(=O)N(CC(=O)NCc3ccco3)c3sc4c(c32)CCCC4)c1	45µM*	?	-6%	/	-22%	50µM*
